PI4K2A block = blocks human PI4K2A kinase activity; Q9BTU6; purified PI4K2A, ADP-Glo luminescence, 1 h; hits give low values; activity change, negative = inhibition, % at 76.9 µM; actives 0.13% (n = 420,000); in the data active means activity change below about -50%; inconclusive means mostly about -30% to -49%;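 further: -100% = wells without enzyme as full effect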
Target sequence (Q9BTU6 whole entry, looked up): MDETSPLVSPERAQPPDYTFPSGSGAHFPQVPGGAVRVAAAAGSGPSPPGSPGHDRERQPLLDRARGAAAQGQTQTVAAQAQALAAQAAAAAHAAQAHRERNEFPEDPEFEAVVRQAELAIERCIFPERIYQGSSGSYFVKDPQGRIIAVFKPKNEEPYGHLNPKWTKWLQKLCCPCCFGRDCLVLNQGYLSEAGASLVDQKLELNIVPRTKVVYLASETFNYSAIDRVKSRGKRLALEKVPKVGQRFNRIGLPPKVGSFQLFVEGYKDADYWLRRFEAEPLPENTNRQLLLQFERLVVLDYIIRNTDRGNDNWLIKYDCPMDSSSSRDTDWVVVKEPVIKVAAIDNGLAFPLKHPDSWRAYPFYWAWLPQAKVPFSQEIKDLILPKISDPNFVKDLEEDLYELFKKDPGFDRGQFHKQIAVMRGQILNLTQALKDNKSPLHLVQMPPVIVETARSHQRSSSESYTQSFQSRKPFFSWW
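ADP-Glo luminescence measured ADP generated by PI4K2A enzyme (4 ug/mL before mixing) with 1.2 mM PI substrate (pre-mix) and 300 microM ATP (pre-mix). Tris pH7.5 buffer with MgCl2, Triton X-100; 1 h reaction at ambient temperature.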
Tb PFK inh-1 = blocks T. brucei phosphofructokinase | O15648 | T. brucei PFK, ADP-Glo luminescence | Potency, µM (titrated, usually from 57.5 µM), inactives show at the top dose activity, negative = inhibition, usual class: inhibitors | actives 0.17% (n = 330,000) | AID 485367;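 further: potency means the concentration at half of the fitted maximal effect; 0% = uninhibited 1x PFK enzyme wells and -100% = no-enzyme wells; nearly all actives have a fitted effect of over 60% in size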
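1.25 nM PFK with 0.5 mM F6P and 0.1 mM ATP in 0.1 M TEA pH 8.0, 5 mM MgCl2, incubated 45 min at room temperature; ADP measured by ADP-Glo luminescence; compounds titrated up to 57 uM.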
Chronic BCR inh = inhibitors of chronic active B-cell receptor signaling; ABC-DLBCL IkBa-CBG/CBR reporter, luminescence ratio, 4 h; Potency, µM (top dose mostly 46.1 µM), for the others: at the highest dose activity change, negative = inhibition, most hits filed as inhibitors; actives 0.05% (n = 340,000); AID 493014; active means well fitted inhibition curve with a large enough effect in the signal ratio, with a control signal flat, not every such curve was filed as active; inconclusive means small, poorly fitted or top-dose-only effect, or effect the other way, or a change in a side signal; the % refers to the signal ratio;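 further: potency means the concentration at half of the fitted maximal effect; plate controls were basal doxycycline-induced cells for no effect and cells given 10 µM MG132 for full effect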
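TMD8 human ABC-DLBCL cells with doxycycline-inducible IκBα–green luciferase fusion and unfused red luciferase, in 0.5% FBS medium; compounds up to 46 uM, 4 h at 37C. Green/red luminescence ratio, filter-overlap corrected, fitted to concentration-response curves.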
PGK inhibitor = blocks T. brucei phosphoglycerate kinase. P07378. PGK/GAPDH coupled, Kinase-Glo luminescence, 60 min. Potency, µM (highest dose often 57.5 µM), without a hit: top-dose activity change, negative = inhibition, actives largely listed as inhibitors. actives 0.043% (n = 380,000). AID 602233; further: potency means the concentration at half of the fitted maximal effect; on the % scale 0 is the no-effect control and ±100 the full control effect; nearly all actives have a fitted effect of over 60% in size
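Recombinant glycosomal PGK reaction used 1,3-bisphosphoglycerate generated in-well by GAPDH (100nM final) in 100mM TEA pH 7.6, 5mM MgCl2, 0.01% Tween-20. After 60 minutes at room temperature, ATP was read by Kinase-Glo Plus luminescence end-point.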
Pin1 inh = inhibitors of human Pin1. Q13526. Pin1 FP peptide displacement, HiFluor488, 10 min. Potency, µM (doses to about 115 µM), for the others: at the top dose activity, negative = inhibition, most hits filed as inhibitors. actives 0.009% (n = 390,000). AID 504891; active means well fitted inhibition curve with a large enough effect in the polarisation, with a control signal flat, not every such curve was filed as active; inconclusive means small, poorly fitted or top-dose-only effect, or effect the other way, or a change in a side signal; inactive means no such curve, though single readings can be large or run the other way; the % refers to the polarisation; further: potency means the concentration at half of the fitted maximal effect; on the % scale 0 is the no-effect control and ±100 the full control effect
Target sequence (Q13526 whole entry, looked up): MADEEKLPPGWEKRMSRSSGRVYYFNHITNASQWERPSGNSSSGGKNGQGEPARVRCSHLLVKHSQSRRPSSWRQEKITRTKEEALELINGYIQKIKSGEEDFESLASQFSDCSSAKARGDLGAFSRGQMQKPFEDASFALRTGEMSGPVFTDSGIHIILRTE
TbPFK ATP = orthogonal confirmation of T. brucei phosphofructokinase inhibitors | Tb PFK enzyme, ATP depletion, Kinase-Glo Plus luminescence | shares compounds with Tb PFK inh-1 | AID 504636 | Potency, µM (titrated, usually from 57.5 µM), for inactives: at the top dose inhibition | actives 47% (n = 1,100); calls by dose curve; further: potency means the concentration at half of the fitted maximal effect; nearly all actives have a fitted effect of over 60% in size
Tb PFK inh-2 = validation of T. brucei phosphofructokinase inhibitors. shares compounds with Tb PFK inh-1. purified T. brucei PFK, ADP-Glo luminescence, 45 min. Potency, µM (series often up to 57.5 µM), for inactives: top-dose activity change, negative = inhibition, actives largely listed as inhibitors. actives 41% (n = 1,100);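 further: potency means the concentration at half of the fitted maximal effect; plate controls were full PFK enzyme control for no effect and no enzyme control for full effect; nearly all actives have a fitted effect of over 60% in size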
The depositor's hits bear a star; i = inactive; ? = inconclusive; . = not tested or not shown. Only some compounds are listed: those with a hit (about 0.34% of all), similar ones and a draw of the others. Unless noted, the call rests on the fitted dose curve; in most records, active means well fitted curve in the direction sought with a large enough effect; inconclusive means small, poorly fitted or top-dose-only effect, or another doubt; inactive means no such curve, though single readings can be large; an effect the other way counts as inactive or inconclusive.

SMILES | PI4K2A block | Tb PFK inh-1 | Chronic BCR inh | PGK inhibitor | Pin1 inh | TbPFK ATP | Tb PFK inh-2
O=C(Nc1ccc2ccccc2c1)c1ccccc1Cl | -5.8 | . | . | -5.8% | . | . | .
Cc1ccc([N+](=O)[O-])cc1NC(=O)Nc1ccc(S(N)(=O)=O)cc1 | -2.1 | 12µM* | ? | 5.6% | ? | 13.5µM* | 26.9µM*
S=c1[nH]nc(-c2ccccc2)n1/N=C/C=C/c1ccco1 | -4.3 | -20.6% | 7.7% | 1.1% | -1.6% | . | .
COc1ccc2c(CC(=O)OCC(=O)Nc3cccc(C)c3)coc2c1 | ? | ? | -0.6% | -23.2% | -1.0% | ? | ?
COc1ccc(-c2nc3ccccc3c(=O)n2Cc2ccccc2)cc1CNc1ccc(NC(C)=O)cc1 | . | . | . | . | 15.5% | . | .
O=C1c2cccnc2C(Nc2ccc(Cl)cc2)N1Cc1cccs1 (centres undefined) | -4.9 | -3.0% | ? | -17.5% | ? | . | .
O=C(O)c1ccc2c(c1)C(=O)/C(=C\c1ccco1)C2=O | -27.9 | ? | ? | ? | . | 16.9% | ?
CC(CS(=O)(=O)c1ccc2c(c1)NC(=O)CS2)C(=O)N1CCN(c2cccc(Cl)c2)CC1 (centres undefined) | 1.0 | 15.1µM* | 4.4% | ? | 25.2% | 21.3µM* | 12µM*
COc1ccc(CCNC(=O)c2cc3c(=O)n4cccc(C)c4nc3n(Cc3ccco3)c2=N)cc1OC | 1.6 | ? | ? | -7.0% | ? | -1.6% | 0.9%
Cc1ccc(O)c(NC2=C(Cl)C(=O)N(Cc3ccccc3)C2=O)c1 | -5.5 | 23.9µM* | ? | 1.8% | 0.3% | 10.7µM* | 19µM*
Cc1cc(N(C)C)ccc1[N+](=O)[O-] | -1.7 | ? | -4.7% | -5.8% | 4.1% | ? | 30.1µM*
Cc1ccc(C(=O)OCC(=O)c2ccc(CC(=O)N3CCOCC3)s2)c(C)c1 | -15.1 | ? | 0.2% | -17.9% | ? | ? | ?
Cc1cc2c(s1)c1cnn(Cc3cc(F)ccc3C)c(=O)c1n2C | . | . | . | . | -1.5% | . | .
O=c1ccc2c(-c3ccccc3)c3ccc(O)cc3oc-2c1 | -11.0 | 12µM* | -2.6% | -13.1% | ? | 13.2% | -10.4%
Clc1ccc(-c2c[n+](Cc3cccc(Cl)c3)c3n2CCC3)cc1 | -3.9 | ? | ? | -8.3% | -0.1% | . | .
Cc1[nH]c2ccccc2c1C(=O)CN1C(=O)C(=O)N(Cc2ccco2)C1=O | 2.2 | ? | 11.6% | 6.4% | 3.0% | -27.9% | ?
Oc1ccc(CNc2ccc(F)cc2Cl)c2cccnc12 | . | . | . | . | -2.5% | . | .
C=CCn1c(SCC(C)=O)nc2scc(-c3ccco3)c2c1=O | -24.2 | ? | 3.7% | -6.4% | -11.7% | . | .
Cc1ccccc1OCc1nc2ccc(S(=O)(=O)N3CCOCC3)cc2[nH]1 | 2.6 | -10.9% | -19.4% | 4.8% | 6.3% | . | .
O=S(=O)(c1ccc2nc(COc3ccc(Cl)cc3Cl)[nH]c2c1)N1CCOCC1 | -0.4 | ? | ? | -9.9% | 15.1% | ? | ?
CC(CS(=O)(=O)c1ccc2c(c1)NC(=O)CS2)C(=O)NCc1ccccc1Cl (centres undefined) | 0.8 | 13.5µM* | -1.2% | 7.94µM* | ? | 1.69µM* | 1.9µM*
O=C(COc1ccc(Cl)cc1Cl)N/N=C/c1ccc[nH]1 | 1.2 | ? | 0.0% | -5.0% | -0.4% | 6.75µM* | 15.1µM*
Cc1cc2c(s1)c1cnn(Cc3cc(C(F)(F)F)ccc3F)c(=O)c1n2C | . | . | . | . | 0.6% | . | .
O=C(COC(=O)c1ccccc1Oc1ccccc1)NCc1ccco1 | -13.3 | 26.9µM* | 1.4% | ? | -15.8% | 16.9µM* | ?
O=C1CSc2ccc(S(=O)(=O)NCc3ccccc3Cl)cc2N1 | -10.7 | -5.0% | -10.3% | -3.7% | -1.3% | . | .
SMILES | PI4K2A block | Tb PFK inh-1 | Chronic BCR inh | PGK inhibitor | Pin1 inh | TbPFK ATP | Tb PFK inh-2
N#Cc1c(N)nc2c(c1N)CC(COc1ccccc1)O2 (centres undefined) | 222.9 | ? | -0.5% | i | -3.8% | 13.5% | 15.0%
CC(=O)NCCc1c[nH]c2ccccc12 | 3.5 | -1.5% | 10.0% | 0.3% | -2.0% | . | .
O=C1SC(SCc2ccccc2)=N/C1=C\c1ccc(C(=O)O)cc1 | -5.4 | ? | ? | -5.9% | . | -17.6% | ?
Cc1c(Br)c([N+](=O)[O-])nn1CC(=O)Nc1ccc(C(N)=O)cc1 | -7.3 | 19µM* | -2.1% | -2.0% | 5.3% | 13.5µM* | 26.9µM*
CCN(CC)C(=O)c1nn(-c2ccc(OC)cc2)c(=O)c2c(N)scc12 | . | . | . | . | -16.5% | . | .
COc1cc2c(cc1O)[C@H]1Cc3ccc(OC)c(O)c3CN1CC2 | . | . | . | . | . | 0.5% | -1.5%
O=C(OCc1cccc([N+](=O)[O-])c1)c1ccc[nH]c1=O | 7.0 | 7.57µM* | 0.9% | -0.3% | 2.3% | 8.49µM* | 6.75µM*
O=S(=O)(c1ccc2c(c1)OCCO2)N1CCN(S(=O)(=O)c2cc(F)c(Br)cc2F)CC1 | . | . | . | . | 0.3% | . | .
Cc1ccc(S(=O)(=O)CNC(=O)c2ccccc2)cc1 | 0.3 | -0.7% | ? | 0.1% | -0.9% | . | .
O=C1SC(SCc2ccccc2)=N/C1=C\c1ccco1 | -19.9 | . | . | -9.5% | . | . | .
CCN(Cc1ccncc1)C(=S)Nc1ccc(Cl)cc1 | 2.4 | -0.6% | ? | -2.1% | -7.1% | . | .
NC(=S)N=Nc1ccc(NN=C(N)N)cc1 | -5.2 | ? | 8.8% | -6.8% | -5.7% | 6.75µM* | 13.5µM*
CC1C=CC(C)C(C(=O)O)C1C(=O)O (centres undefined) | -2.1 | ? | 1.4% | ? | ? | ? | ?
O=C1c2c([N+](=O)[O-])cc([N+](=O)[O-])cc2S(=O)N1Cc1ccccc1 (centres undefined) | -8.9 | 26.9µM* | ? | -0.9% | -11.5% | 6.1% | -5.5%
O=C(Cc1cccc2ccccc12)NN1C(=O)CSC1=S | -3.5 | 2.3% | -0.4% | i | 23.4% | . | .
Cc1cc(NS(=O)(=O)c2ccc(NC(=O)COc3ccc(Cl)c(C)c3)cc2)no1 | -5.6 | 12µM* | 2.1% | -8.2% | -1.5% | 5.36µM* | 13.5µM*
O=Cc1cccn1-c1ccc2ccccc2c1 | 0.0 | -1.6% | -13.3% | 2.3% | -1.4% | . | .
COc1cc(CC(=O)Nc2nc(-c3ccccc3)c(C(C)=O)s2)cc(OC)c1OC | -2.7 | ? | ? | i | 2.4% | ? | ?
CCc1nnc(NC(=O)CSc2nc(C)c3c(c2C#N)CCCC3)s1 | 1.8 | ? | -8.2% | 3.7% | 56.9% | -17.9% | 16.2%
CCCCCCCCCCCCOCCO | 1.0 | . | . | . | . | . | .
Nn1c(Cc2cccc3ccccc23)n[nH]c1=S | -3.5 | ? | ? | -6.0% | 2.7% | 1.51µM* | 2.13µM*
